From PubChem BioAssay AID652067 (The Scripps Research Institute Molecular Screening Center, 2013) come the findings set out here.

Out of some 370,000 compounds screened, about 5,400 (1.5%) were called active.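 The calls were made as follows: active = activation above the mean of all tested compounds plus 3 SD (cut at about 5.5% in these data); inactive = the rest.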 The full list was thinned out, with actives kept by preference.

The subject of the experiment is DAF-12 nuclear receptor (Haemonchus contortus). The experiment can be described thus: H. contortus DAF-12 nuclear receptor activators, primary screen, cell-based, luminescence, HEK293, lit1-tk-luc reporter (AID 652067).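 Also: 100% = response to 3 µM Δ7-dafachronic acid high control.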 Conditions: HEK293 hcDAF-12 lit1-tk-luc reporter, at 6.8 µM, active compounds read high, 0% DMSO, 100% Δ7-dafachronic acid.
In the case of `Cn1c(NCc2cccnc2)nc2cc(-c3ccc(F)cc3)sc2c1=O`, the activation was -0.57% (inactive).

As to `O=C(O)CC(CC(=O)N1CCOCC1)c1ccccc1` (centres undefined), the activation is -2.07% (inactive).

Regarding `O=C(NCCCc1ccccc1)[C@H](Cc1ccccc1)NC1(C(=O)NCCc2c[nH]c3ccccc23)CCC1`, the activation is 1.93% (inactive).

As to `C/C(=N\NC(=O)OC(C)(C)C)c1ccc[nH]1`, the activation is 1.29% (inactive).

Regarding `O=[N+]([O-])c1ccc2nc(-c3ccccn3)[nH]c2c1`, the activation was 5.76% (active).

Turning to `C=CCN1C(=O)[C@@H](CC(=O)NCCCOCCCC)[C@]2(C(=O)OCC)CCCCC/C=C/12`, the activation was -0.92% (inactive).

On to `CCOc1ccc2nc(C(=O)N3CCCC(C)C3)sc2c1` (centres undefined), for which the activation is 7.97% (active).

`C#CCCN([C@H](C(=O)OC)C(C)C)S(=O)(=O)c1ccc(F)cc1Br`: the activation is -1.11% (inactive).

For `Cc1ccc(C)c(C(C)NC(=O)C2CCCO2)c1` (centres undefined), the activation is -1.93% (inactive).

With `CCNC(=O)COC(=O)/C=C/c1c(C)nn(Cc2cccc(OC)c2)c1Cl`, the activation was 0.11% (inactive).

On to `c1ccc(-n2ncc3c(N4CCCC4)ncnc32)cc1`, for which the activation is 6.43% (active).

Turning to `CCOc1ccc(OCc2ccc(C(=O)Nc3cccc(C)n3)o2)cc1`, the activation is -1.6% (inactive).

In the case of `Cc1ccc(S(=O)(=O)NCCC(=O)Nc2cccc(S(N)(=O)=O)c2)cc1C`, the activation is -1.34% (inactive).

For the compound `O=C(CN1CCC(NC(=O)NCc2ccccc2)CC1)Nc1ccc2c(c1)OCCO2`, the activation is -0.83% (inactive).

As to `CC(C)(C)C1CCC(=NNC(=O)c2ccc(Br)o2)CC1` (centres undefined), the activation was 0.02% (inactive).

In the case of `CCOC(=O)c1csc(NC(=O)C2CCCN(S(=O)(=O)c3ccc(Cl)s3)C2)n1` (centres undefined), the activation was -2.96% (inactive).

Take `COc1ccc(C2CC(c3cccs3)=Nc3ccccc3S2)cc1OC` (centres undefined): the activation is 7.77% (active).

As to `O=C(NCCc1cccc(F)c1)C1CCCN(c2nc3ccccc3s2)C1` (centres undefined), the activation is -1.62% (inactive).

For `COc1ccc(Cn2cc(COC(=O)N(C)Cc3ccccc3)nn2)cc1`, the activation is -0.59% (inactive).

Consider `CCCCNc1cccc2c1S(=O)(=O)N[C@@H](C)CO2`, for which the activation was 2.03% (inactive).

As for `CC(C)C(C#CC1CC1)N(Cc1ccc2c(c1)OCO2)C(N)=NC(=O)/C=C/c1cccc(C(F)(F)F)c1` (centres undefined), the activation was 0.1% (inactive).

For `Cc1cc(O)cc(O)c1C(=O)Cc1cnn(-c2ccccc2)c1`, the activation was -1.81% (inactive).

Regarding `O=C(Nc1cc(Cl)cc(Cl)c1)OCCN1CCCC12CCC(c1ccccc1)CC2` (centres undefined), the activation is -0.18% (inactive).

Turning to `Cc1ccccc1NC(=O)N1CCCC1C(=O)NCc1ccccc1` (centres undefined), the activation is 0.56% (inactive).

Take `COc1ccc(-c2onc(C)c2-c2ccc3c(c2)OCCO3)c(O)c1`: the activation is -2.41% (inactive).

For the compound `COC(=O)C(C(=O)OC)c1ccccc1NS(=O)(=O)c1cccc2ccccc12`, the activation is -1.63% (inactive).

Turning to `C[C@H](O)[C@@H]1C(=O)N2CCc3c([nH]c4c(-c5ccc6c(c5)OCO6)cccc34)[C@@H]2C[C@@H]1N(C)C(=O)c1ccco1`, the activation was 1.47% (inactive).

Take `CCCOC(=O)Cc1c(O)c2ccccc2[nH]c1=O`: the activation was 0.81% (inactive).

With `CC(C)CC(=O)NC(=S)NNC(=O)c1cccc([N+](=O)[O-])c1`, the activation was 1.89% (inactive).

With `Cc1cc(N)n2nc(-c3ccc(C(C)(C)C)cc3)cc2n1`, the activation was 17.7% (active).

With `COc1ccc(N2CCN(C(=O)CCc3nc(-c4ccc(C)cc4)no3)CC2)cc1`, the activation is -1.97% (inactive).

As to `CC(c1c[nH]c2ccccc12)c1c(-c2ccccc2)n(C)c2ccccc12` (centres undefined), the activation is 3.35% (inactive).

Consider `O=C(NCCCN1CCOCC1)c1cc(-c2ccccc2F)no1`, for which the activation is -0.99% (inactive).

As for `Cc1ccc(-c2cn3cc([N+](=O)[O-])ccc3n2)cc1`, the activation was 7.66% (active).

Consider `FC(F)(F)c1ccccc1Cc1c(-c2ccccc2)nc2c3ccccc3ccn12`, for which the activation was 5.96% (active).

Regarding `Cc1ccsc1C(=O)NC1CCCCC1C` (centres undefined), the activation is -1.43% (inactive).

On to `O=c1c2c(nc3n1CCCCC3)sc1c(O)cccc12`, for which the activation was 5.87% (active).

For the compound `Fc1ccc(CNc2nc3ccccc3n3nnnc23)cc1`, the activation is 5.66% (active).

On to `COC(=O)C[C@H]1CC[C@H]2[C@H](COc3ccc(NC(=O)C4CC4)cc3C(=O)N2C)O1`, for which the activation was 0.16% (inactive).

Regarding `c1ccc(-c2csc(N3CCc4ccccc4C3)n2)cc1`, the activation was 1.49% (inactive).

On to `COc1cccc(N(C(=O)CNC(=O)c2ccco2)C(C(=O)NC2CCCCC2)c2cccnc2)c1` (centres undefined), for which the activation was -0.65% (inactive).

In the case of `COC(=O)C1(C)NC(c2ccccc2OC)C2C(=O)N(c3ccccc3)C(=O)C21` (centres undefined), the activation is -2.14% (inactive).

For the compound `C=CC[C@]12C[C@@]3(O[C@H](c4ccc(C(F)(F)F)cc4)N=C3C[C@H](c3ccc(OC)cc3)[C@H]1C)N(C1CCN(Cc3ccccc3)CC1)C2=O`, the activation is 1.02% (inactive).

Regarding `Cc1ccc(CN2CCCCC(NC(=O)C3CCCCC3)C2=O)cc1` (centres undefined), the activation is -1.6% (inactive).

With `CCSc1nnc(-c2cc3c(s2)-c2ccccc2CC3)o1`, the activation is 2.59% (inactive).

Turning to `CCOC(=O)Cn1c2c(n(-c3ccc(F)cc3)c1=O)C=C(c1ccccc1)[C@@H](C)C(C(=O)N(C)C1CCCCC1)=C2`, the activation is -0.1% (inactive).

Regarding `O=c1c2ccccc2nc2n1C(CSc1ccc(Cl)cc1)CN2` (centres undefined), the activation is 2.36% (inactive).

Take `CC(c1ccc(N)cc1)c1cn(C)c2ccccc12` (centres undefined): the activation is -2.32% (inactive).

Consider `CCOc1ccccc1Nc1nnc(SCC(=O)Nc2cc(C)on2)s1`, for which the activation is -3.24% (inactive).

Turning to `CCS(=O)(=O)c1cc([N+](=O)[O-])c(Sc2ccccc2N)s1`, the activation is 7.01% (active).

`C/C(=N/NC(=O)c1ccc(Br)o1)c1ccc(C)o1`: the activation is 8.8% (active).

Consider `O=C(NCc1cccs1)C1CCN(S(=O)(=O)c2ccccc2[N+](=O)[O-])CC1`, for which the activation is -1.15% (inactive).

For the compound `N#Cc1ccc(OCCCN2CCC(C(O)(c3ccccc3)c3ccccc3)CC2)c(F)c1`, the activation was -0.43% (inactive).

For `CN1C(=O)c2cc(NS(C)(=O)=O)ccc2OC[C@@H]2O[C@@H](CC(=O)NCc3ccc(-c4ccccc4)cc3)CC[C@H]21`, the activation was 0.33% (inactive).

As for `O=C(Nc1ccccc1)N1CCN(Cc2nc3ccccc3c(=O)[nH]2)CC1`, the activation is 0.3% (inactive).

As for `CCC(=O)Nc1ccc2c(c1)C(=O)N(C)[C@@H]1CC[C@@H](CC(=O)NCCc3ccccc3)O[C@H]1CO2`, the activation is 0.81% (inactive).

As for `C=CCN1C(=O)[C@H](CC(=O)N2CCN(C(=O)OCC)CC2)[C@@]2(C(=O)OCC)CCCC=C12`, the activation was -0.81% (inactive).

`CCN(CC)CC(=O)Nc1sc2c(c1C(=O)c1ccccc1C)CCC2`: the activation was -0.3% (inactive).

With `C[C@H]1CN([C@@H](C)CO)C(=O)CCCn2nncc2CO[C@@H]1CN(C)C(=O)Nc1ccc(N2CCN(C)CC2)cc1`, the activation was -1.4% (inactive).

For the compound `COc1cccc(C(=O)Nc2cc3c(cc2Br)OCCCO3)c1`, the activation was 3.75% (inactive).

In the case of `CCOc1ccc(C(=O)Nc2ccc(CN3CCOCC3)cc2)cc1Cl`, the activation was -3.09% (inactive).

Take `CC(C)c1ccc(C=NNc2ccc([N+](=O)[O-])cn2)cc1`: the activation is 9.24% (active).

For `CC(C)CNc1cccc2c1S(=O)(=O)N(Cc1cn(Cc3ccccc3C(F)(F)F)nn1)Cc1ccccc1O2`, the activation is -1.42% (inactive).

With `Cc1ccc(-n2c(SCC(=O)Nc3cccc4ccccc34)nnc2-c2ccco2)cc1`, the activation is -2.24% (inactive).

As to `CC(C)Nc1nnc(SCC(=O)c2c[nH]c3ccccc23)s1`, the activation was 4.15% (inactive).

For the compound `O=C(COc1ccccc1Cl)Nc1ccccc1C(=O)NC1CC1`, the activation is 0.7% (inactive).

`Cc1ccc(-n2c(SCC(=O)Nc3ccc(S(=O)(=O)Nc4nccs4)cc3)nnc2-c2ccncc2)cc1`: the activation was -0.82% (inactive).

As for `CC1CC(C)CN(C/C=C/c2ccccc2[N+](=O)[O-])C1` (centres undefined), the activation is 6% (active).

Take `O=C(CCCCCN1C(=O)C2C3C=CC(C3)C2C1=O)Nc1ccccn1` (centres undefined): the activation is 2.04% (inactive).

In the case of `CC(=O)Nc1cccc(C(=O)OCC(=O)NCc2cc(C)c(O)c(C)c2)c1`, the activation was 1.87% (inactive).

Regarding `CC(C)(C)C(=O)Nc1ccc(C(=O)N/N=C/c2ccccc2OC(=O)c2ccc(Cl)cc2Cl)cc1`, the activation was -1.06% (inactive).

For `CCOC(=O)c1ccccc1NC(=O)COC(=O)CCC(=O)N1CCOCC1`, the activation was -0.53% (inactive).

As to `N#Cc1ccccc1OC[C@@H](O)CN1CCC(C(O)(c2ccccc2)c2ccccc2)CC1`, the activation is -1.36% (inactive).

Take `O=C(Cn1ccc([N+](=O)[O-])n1)NCc1cccs1`: the activation is 10.1% (active).

Consider `CN1CCc2ccccc2C1Cc1ccccc1NC(=O)c1sc2ccccc2c1Cl` (centres undefined), for which the activation was 6.57% (active).

Regarding `Cc1nc2cc(NCc3cccs3)ccc2n1C`, the activation is 1.2% (inactive).

For `O=C(Nc1ccc(N2CCOCC2)c(Cl)c1)c1ccc(S(=O)(=O)N2CCOCC2)cc1`, the activation was -2.07% (inactive).

`Cc1ccc(-c2nc3ccccc3[nH]2)cc1N`: the activation was 10.9% (active).

Consider `CCc1ccc2oc(-c3ccc(N)cc3)nc2c1`, for which the activation was 11.8% (active).

Turning to `Nc1nc2cc(Cl)ccc2n1N`, the activation is -0.75% (inactive).

Turning to `CCCOc1ccc(C(=O)NCCc2ccccc2)cc1`, the activation was 7.01% (active).

Take `CN(CC(=O)Nc1ccc(Cl)cc1)C(=O)c1ccc(COc2ccccc2)cc1`: the activation was -1.47% (inactive).

As for `Cc1ccc(Cc2c(-c3ccc(Cl)cc3)nc3c4ccccc4ccn23)cc1`, the activation was 3.04% (inactive).

Consider `NC(=S)NN=Cc1ccc(OC(=O)COc2cc(Cl)c(Cl)cc2Cl)cn1`, for which the activation is -1.62% (inactive).

With `NC(=O)CSc1c[nH]c2ccccc12`, the activation is 6.34% (active).

As to `CCCCNC(=O)C[C@@H]1C(=O)N(CCc2ccc(Cl)cc2)C2=CCCC[C@]21C(=O)OCC`, the activation is -2.83% (inactive).

As to `CC(C)CSc1nnc(-c2cccnc2)n1Cc1ccccc1`, the activation is -1.13% (inactive).

Consider `CCOC(=O)C1=C(C(=O)OCC)C2N(Cc3ccc(C#N)cc3)c3ccccc3[C@@]23C[C@@H](C(=O)OC)N(S(=O)(=O)c2ccc(F)cc2)C3=N1` (some centres undefined), for which the activation is 0.61% (inactive).

For `CCCCN(C)C(=O)c1ccc2c(c1)N(CC)C(=O)c1ccccc1S2(=O)=O`, the activation was 6.63% (active).
